FMDV inh = High Throughput Screening for Foot and Mouth Disease Virus Antivirals | AID 1159524, 2015 | Potency, µM (doses to about 57.9 µM), most hits filed as inhibitors | 410,000 tested, 1.2% active | FMDV antiviral cell-based qHTS; calls by dose curve; tested in HEK293T cells; further: read-out not given here; nearly all actives have a fitted effect of over 45% in size
Marburg entry inh = qHTS for inhibitors of binding or entry into cells for Marburg Virus | Marburg virus pseudotyped entry inhibition, cell reporter | Potency, µM (top dose mostly 37.8 µM), most hits filed as inhibitors | 300,000 tested, 1.8% active | AID 540276, 2011; calls by dose curve; tested in HEK293 cells
Sm TGR block = qHTS Assay for the Inhibitors of Schistosoma Mansoni Peroxiredoxins; Schistosoma mansoni thioredoxin glutathione reductase (TGR), Q962Y6; purified TGR, DTNB reduction, TNB absorbance 405 nm; Potency, µM (highest dose often 114 µM), actives largely listed as inhibitors; 360,000 tested, 3% active; AID 485364, 2010; active means well fitted inhibition curve with a large enough effect; inconclusive means small, poorly fitted or top-dose-only effect; inactive means no such curve, though single readings can be large or run the other way; further: nearly all actives have a fitted effect of over 60% in size
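TGR 20 nM + NADPH 100 uM (dispensed conc.), cpd preinc 15 min RT; start with NADPH (500 uM addition) then DTNB (15 mM addition). Kinetic TNB absorbance, 405 nm filter. Four-parameter Hill fit across titration.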
Vaccinia mCherry = qHTS for Stage-Specific Inhibitors of Vaccinia Orthopoxvirus: mCherry Reporter Primary qHTS; Potency, µM (series often up to 36.5 µM), hits mostly inhibitors; 310,000 tested, 0.63% active; Vaccinia virus mCherry reporter infection, fluorescence; AID 720579, 2013; calls by dose curve; tested in A549 cells; further: nearly all actives have a fitted effect of over 35% in size
Lassa entry inh = qHTS for Inhibitors of binding or entry into cells for Lassa Virus | Lassa virus pseudotype entry inhibition, cell reporter | Potency, µM (top dose mostly 37.9 µM), most hits filed as inhibitors | 300,000 tested, 1.2% active | AID 540256, 2011; calls by dose curve; tested in HEK293 cells; further: nearly all actives have a fitted effect of over 50% in size
Vaccinia Venus = qHTS for Stage-Specific Inhibitors of Vaccinia Orthopoxvirus: Venus Reporter Primary qHTS; Vaccinia virus Venus reporter expression, fluorescence; Potency, µM (doses to about 36.5 µM), actives largely listed as inhibitors; 330,000 tested, 0.46% active; calls by dose curve; tested in A549 cells; further: nearly all actives have a fitted effect of over 30% in size
Large screens that a line does not name were inactive. An excerpt weighted towards active compounds, which were near 5.4% of everything screened.

CS(=O)(=O)c1nc(-c2ccc(F)cc2)cc(C(F)(F)F)n1	FMDV inh 28µM, Marburg entry inh inconclusive, Vaccinia mCherry inconclusive, Lassa entry inh inconclusive, Vaccinia Venus inconclusive (no result: Sm TGR block)
C=CCn1c(SCC(=O)Nc2sccc2C(N)=O)nc2ccccc2c1=O	FMDV inh inconclusive, Marburg entry inh inconclusive, Lassa entry inh inconclusive, Vaccinia Venus inconclusive (no result: Vaccinia mCherry)
O=C(c1cc2nc(-c3ccco3)cc(C(F)(F)F)n2n1)N1CCN(c2ccccc2)CC1	Sm TGR block inconclusive (no result: FMDV inh)
CC(C)C[C@H]1COc2c(Cl)cccc2S(=O)(=O)N1Cc1ccc(Cl)cc1	none (no result: FMDV inh, Marburg entry inh, Sm TGR block, Vaccinia mCherry, Vaccinia Venus)
COc1ccc2c(c1)-c1nc(NC(=O)c3ccc(Cl)cc3)sc1CC2	FMDV inh inconclusive, Vaccinia mCherry inconclusive, Vaccinia Venus inconclusive
CCOC(=O)c1c(-c2ccc(C)o2)csc1NC(=O)CN1CCC(C(N)=O)CC1	FMDV inh inconclusive, Sm TGR block 14µM
Cc1ccc(OCc2nc(-c3ccc(C(=O)N4CCN(c5cccc(C(F)(F)F)c5)CC4)cc3)oc2C)cc1	none (no result: Lassa entry inh)
C#CCOCCOCCOCCNc1nc(N2CCN(C(=O)[C@H]([C@@H](C)CC)n3cc([C@@H](N)CO)nn3)CC2)nc(N2CCN(C(=O)[C@H]([C@@H](C)CC)n3cc([C@@H](N)CO)nn3)CC2)n1	none (no result: FMDV inh, Marburg entry inh, Vaccinia mCherry, Lassa entry inh, Vaccinia Venus)
CCOC(=O)c1ccc(CN(Cc2ccccc2)S(=O)(=O)c2ccc(C)cc2)cc1	Lassa entry inh 11.2µM (no result: Marburg entry inh)
O=C1NN(c2cccc(Br)c2)C(=O)/C1=C\c1ccccc1	FMDV inh inconclusive, Sm TGR block 50.1µM
CCC(=O)N1CCCc2cc(S(=O)(=O)Nc3ccc(C)c(C)c3)ccc21	Lassa entry inh inconclusive
Cc1ccc(C)c(NC(=O)C(Sc2nc3ccccc3c(=O)n2CC(C)C)c2ccccc2)c1 (configuration not stated)	Marburg entry inh inconclusive, Lassa entry inh inconclusive
CCOC(=O)/C(C#N)=C\C1=C(N2CCOCC2)CC(C)(C)OC1	Sm TGR block 32µM (no result: Lassa entry inh)
Cc1ccc(-n2nc3c(c2NC(=O)c2ccc(Br)o2)CSC3)c(C)c1	Sm TGR block inconclusive
CCOc1cc(/C=C(\C#N)C(=O)Nc2ccccn2)ccc1O	Marburg entry inh inconclusive, Sm TGR block 17.8µM
CCn1nc2cc(C(=O)NCC34CC5CC(CC(C5)C3)C4)ccc2c1OC	none (no result: Marburg entry inh, Lassa entry inh)
COc1ccc(-c2nc3c(c(=O)[nH]c(=O)n3Cc3ccccc3)n2CCO)cc1	Vaccinia mCherry inconclusive, Lassa entry inh 2.2µM
CCOc1ccc(CCNC(=O)Cn2nnc(-c3ccc(C(F)(F)F)cc3)n2)cc1OCC	none
CCCCNC(=O)c1ccc(CS(=O)(=O)c2ccc(C)cc2)o1	Marburg entry inh inconclusive, Sm TGR block 45µM, Lassa entry inh 16µM
O=C(Cn1ncc2ccc(Cl)cc21)NCc1ccc(F)cc1	none
O=C(COC(=O)c1ccccc1Oc1ccccc1)NCc1ccco1	Sm TGR block 16µM
CCN(C(=O)c1nn(C)c2c1CSc1ccccc1-2)c1cccc(C)c1	Lassa entry inh inconclusive
CCc1cccc(CC)c1NC(=S)NCCc1c(C)[nH]c2ccccc12	Marburg entry inh inconclusive, Vaccinia mCherry 10µM, Lassa entry inh inconclusive, Vaccinia Venus inconclusive
OC(COCc1ccco1)CN1CCN(C(c2ccccc2)c2ccccc2)CC1 (configuration not stated)	Marburg entry inh inconclusive, Lassa entry inh inconclusive (no result: Vaccinia mCherry)
C#CCOCCOCCOCCNc1nc(N2CCN(C(=O)C([C@@H](C)CC)n3cc(C(N)Cc4ccc(O)cc4)nn3)CC2)nc(N2CCN(C(=O)[C@H](CCC(=O)O)n3cc(C(N)CO)nn3)CC2)n1 (some centres not stated)	Sm TGR block 39.8µM (no result: Marburg entry inh, Lassa entry inh)
CCOc1ccc(S(=O)(=O)NCC(c2cccs2)S(=O)(=O)c2ccc(C)cc2)cc1 (configuration not stated)	Sm TGR block 0.316µM, Lassa entry inh inconclusive (no result: Marburg entry inh)
CN(c1ccccc1)S(=O)(=O)c1cccc(NC(=O)CN2CCCc3ccccc32)c1	Marburg entry inh 8.91µM, Sm TGR block inconclusive, Lassa entry inh inconclusive
COc1ccc2nc(Sc3c([N+](=O)[O-])nc(C)n3Cc3ccccc3)[nH]c2c1	FMDV inh 16µM, Marburg entry inh inconclusive, Lassa entry inh 16µM (no result: Vaccinia mCherry, Vaccinia Venus)
Cc1cc(Br)ccc1SCC(=O)OCC(=O)NCc1ccco1	Sm TGR block 25µM
C#CCOCCOCCOCCNc1nc(N2CCN(C(=O)[C@H](CCC(=O)O)n3cc(C(N)[C@H](C)CC)nn3)CC2)nc(N2CCN(C(=O)[C@H](Cc3ccc(O)cc3)n3cc(C(N)[C@H](C)CC)nn3)CC2)n1 (some centres not stated)	Sm TGR block 50.1µM (no result: Marburg entry inh, Lassa entry inh)
Cc1ccc(NC(=O)COc2ccccc2C#N)cc1S(=O)(=O)N1CCCCCC1	FMDV inh inconclusive (no result: Marburg entry inh, Vaccinia mCherry, Lassa entry inh, Vaccinia Venus)
CCCN1C(C)C(C(=O)OCC)=CN(Cc2cccc(I)c2)S1(=O)=O (configuration not stated)	FMDV inh 3.98µM (no result: Marburg entry inh, Sm TGR block, Lassa entry inh)
COc1ccc(CNC(=O)CN2C(=O)CCn3nc(-c4ccccc4)cc32)c(OC)c1	none (no result: Marburg entry inh)
Cc1ccc(C)c(N2CCN(C(=O)c3ccc(CS(=O)(=O)c4ccccc4C)o3)CC2)c1	FMDV inh inconclusive, Marburg entry inh inconclusive, Sm TGR block 25.1µM, Lassa entry inh inconclusive (no result: Vaccinia mCherry, Vaccinia Venus)
CO[C@H](C1CCCCC1)[C@H](C)C=CCC(=O)OCCCc1ccccc1	Lassa entry inh inconclusive (no result: FMDV inh, Sm TGR block, Vaccinia mCherry, Vaccinia Venus)

Source: PubChem BioAssay (National Center for Advancing Translational Sciences (NCATS))
